Inhibition data for 31 molecules are collected here from ChEMBL document CHEMBL1157539, “Thousands of chemical starting points for antimalarial lead identification” (Nature, 2010).

What all share (assay type): functional
For test [1], the system named is Plasmodium falciparum. The experiment in a line: GSK_TCMDC: Inhibition of Plasmodium falciparum 3D7 in whole red blood cells, using parasite LDH activity as an index of growth. Test compounds present at 2uM.
Test [2] deals with Plasmodium falciparum. Briefly: GSK_TCMDC: Inhibition of Plasmodium falciparum Dd2 in whole red blood cells, using parasite LDH activity as an index of growth. Test compounds present at 2uM.
The next test concerns HepG2. The experiment in a line: GSK_TCMDC: Percent inhibition of human HepG2 cell line. Test compounds present at 10uM.

A word on the Inhibition: it is how much of the control response was suppressed. Higher therefore signals a response far below the control.

Take `O=C(C1CCN(C(c2ccccc2)c2ccc(Cl)c(Cl)c2)CC1)N1CC=CC1` (stereo not drawn): the results for the Inhibition in the test with Plasmodium falciparum [1], with Plasmodium falciparum [2] and in the test on HepG2 were 89%, 84% and 1%, respectively.

Turning to `CCOC(=O)c1cccc(NC(=N)Nc2nc(C)cc(NCCc3ccccc3)n2)c1`, the Inhibition is listed as 100% in the test with Plasmodium falciparum [1], 72% with Plasmodium falciparum [2] and 21% in the test with HepG2.

`CCCCNC[C@@H](O)[C@H](Cc1ccccc1)NC(=O)c1cc2c3c(c1)c(CC)cn3CCS(=O)(=O)N2C.O=CO`: the Inhibition with Plasmodium falciparum [1] came out at 99%; in the test with Plasmodium falciparum [2] it was 98%; with HepG2 it was 0%.

On to `CS(=O)(=O)Cc1ccc(Nc2nccc(-c3c(-c4cccc(C(=O)Nc5c(F)cccc5F)c4)nn4ccccc34)n2)cc1`, for which the Inhibition worked out at 96% in the test with Plasmodium falciparum [1], 92% in the test with Plasmodium falciparum [2] and 85% in the test on HepG2.

For `COc1ccc2c(=NN=Cc3ccncc3)cc(C)[nH]c2c1`, the Inhibition with Plasmodium falciparum [1] came to 99%; in the test with Plasmodium falciparum [2], 95%; with HepG2 it was 0%.

On to `O=C(Nc1ccc(-c2nc3ccccc3[nH]2)cc1)c1ccc(Cl)c([N+](=O)[O-])c1`, for which the Inhibition in the test with Plasmodium falciparum [1] was 99%; in the test with Plasmodium falciparum [2] it was 4%; in the test on HepG2, 6%.

For `Cc1nc2nc(N)nc(N)c2c(C)c1Cc1ccc(O)cc1.Cl`, the results for the Inhibition with Plasmodium falciparum [1], in the test with Plasmodium falciparum [2] and in the test on HepG2 were 94%, 0% and 64%, respectively.

As for `CC(C)c1ccc(O)cc1Nc1ccnc2ccc(C(F)(F)F)cc12`, the Inhibition stood at 97% with Plasmodium falciparum [1], 90% in the test with Plasmodium falciparum [2] and 6% with HepG2.

As to `COc1cc2nc(NCc3nc4ccccc4[nH]3)nc(N)c2cc1OC.Cl`, the Inhibition in the test with Plasmodium falciparum [1] is on record as 97%; with Plasmodium falciparum [2], 10%; in the test on HepG2 it was 3%.

Turning to `COc1ccc2nccc([C@@H](O)CN3CCC(NCc4cc5cccc(OCc6ccccc6)c5[nH]4)CC3)c2c1`, the Inhibition in the test on Plasmodium falciparum [1] is reported as 100%; in the test on Plasmodium falciparum [2] it was 40%; with HepG2, 13%.

Turning to `O=C(/C=C/c1ccc(Cl)c(Cl)c1)NCCCCCCN1CCCN(C(=O)Nc2cccc(C(F)(F)F)c2)CC1`, the figures for the Inhibition in the test on Plasmodium falciparum [1], in the test on Plasmodium falciparum [2] and with HepG2 were 95%, 0% and 25%, respectively.

As to `CNCCNCc1cccc(-c2ccc(-c3nc4ccccc4[nH]3)cc2)c1.O=C(O)C(F)(F)F`, the Inhibition in the test on Plasmodium falciparum [1] is given as 99%; with Plasmodium falciparum [2], 27%; in the test with HepG2, 13%.

`COc1ccc(-c2csc3nc(C)nc(Cl)c23)cc1OC`: the Inhibition came to 97% with Plasmodium falciparum [1], 95% in the test with Plasmodium falciparum [2] and 0% in the test on HepG2.

On to `CC(C)Nc1nc(NCCc2c[nH]cn2)nc(NCc2cccc3ccccc23)n1`, for which the Inhibition in the test with Plasmodium falciparum [1] is on record as 90%; in the test on Plasmodium falciparum [2] it was 0%; in the test on HepG2, 4%.

Turning to `CC(Cc1ccc(OCCN2CCN(c3cccc(Cl)c3)CC2)cc1)NCC(O)c1cccc(Cl)c1.Cl` (stereo not drawn), the Inhibition is 93% in the test on Plasmodium falciparum [1], 91% in the test on Plasmodium falciparum [2] and 48% with HepG2.

With `CN(C)CCCOc1ccc(-c2nc(-c3ccc4c(c3)CCC4=NO)c(-c3ccncc3)[nH]2)cc1.Cl`, the Inhibition in the test with Plasmodium falciparum [1] is 96%; in the test on Plasmodium falciparum [2], 63%; in the test with HepG2 it was 68%.

Turning to `CSc1ccc(C=CC(=O)NC(=O)c2ccccc2O)cc1`, the Inhibition with Plasmodium falciparum [1] was 97%; with Plasmodium falciparum [2], 96%; in the test with HepG2 it was 2%.

Take `Cc1ccc(O)c(-c2cc(C(=O)Nc3ccc(S(=O)(=O)N4CCCCC4)cc3)[nH]n2)c1`: the Inhibition with Plasmodium falciparum [1] amounted to 94%; in the test with Plasmodium falciparum [2], 98%; with HepG2, 31%.

For `COc1ccc(-c2cccc(CNC3CCN(C)CC3)c2)cc1S(=O)(=O)NCc1ccccc1.O=C(O)C(F)(F)F`, the Inhibition is reported as 90% in the test on Plasmodium falciparum [1], 22% in the test with Plasmodium falciparum [2] and 18% in the test on HepG2.

In the case of `Cn1cnc2c(Nc3ccncc3)nc(-c3ccc4ccccc4c3)nc21`, the values for the Inhibition in the test with Plasmodium falciparum [1], with Plasmodium falciparum [2] and in the test with HepG2 were 96%, 66% and 55%, respectively.

Turning to `Nc1nccc2ccc(Oc3ccncc3)cc12`, the values for the Inhibition in the test with Plasmodium falciparum [1], in the test with Plasmodium falciparum [2] and in the test on HepG2 were 91%, 81% and 0%, respectively.

As to `CN1CCC(N(Cc2ccc(-c3cnc(NCc4ccccc4)nc3)cc2)S(=O)(=O)c2ccccc2)CC1.O=C(O)C(F)(F)F`, the Inhibition came to 100% in the test with Plasmodium falciparum [1], 10% in the test on Plasmodium falciparum [2] and 48% with HepG2.

In the case of `CN1CCN(CC(O)CNC(=O)Nc2ccc(Cl)cc2)CC1.O=C(O)C(F)(F)F` (stereo not drawn), the Inhibition in the test with Plasmodium falciparum [1] is reported as 99%; in the test on Plasmodium falciparum [2], 98%; with HepG2 it was 1%.

For the molecule `COc1cccc2cc(C(=O)N[C@@H](CC(C)C)C(=O)N[C@H](C=NNC(=O)OC(C)(C)C)CC(C)C)oc12`, the figures for the Inhibition with Plasmodium falciparum [1], in the test on Plasmodium falciparum [2] and in the test on HepG2 were 88%, 57% and 8%, respectively.

`CN1CCN(c2ccc(Nc3ncc(C#N)c(Nc4ccccc4C(N)=O)n3)cc2)CC1.Cl`: the Inhibition in the test with Plasmodium falciparum [1] was found to be 92%; with Plasmodium falciparum [2], 93%; in the test on HepG2 it was 43%.

For `C#CCCC(=O)Nc1cccc(-c2cccc(-c3nc4cc(C(F)(F)F)ccc4[nH]3)c2)c1`, the figures for the Inhibition with Plasmodium falciparum [1], in the test with Plasmodium falciparum [2] and in the test on HepG2 were 90%, 45% and 14%, respectively.

Regarding `COc1ccc(NC(=O)Nc2ccc(C)c(-c3ccc(C(=O)Nc4ccncc4)cc3)c2)cc1`, the Inhibition in the test with Plasmodium falciparum [1] is reported as 99%; in the test on Plasmodium falciparum [2], 50%; in the test on HepG2, 39%.

As to `Cc1nc2ccccc2c(O)c1[N+](=O)[O-]`, the Inhibition in the test on Plasmodium falciparum [1] was 88%; with Plasmodium falciparum [2], 0%; with HepG2, 5%.

On to `O=C(/C=C/c1ccc(Cl)c(Cl)c1)N1CCC(CN2CCC(Cc3cc4ccccc4[nH]3)CC2)CC1`, for which the Inhibition is 96% in the test on Plasmodium falciparum [1], 56% in the test on Plasmodium falciparum [2] and 49% with HepG2.

On to `COc1ccc2nc(-c3cccc(C)n3)nc(Nc3ccncc3)c2c1`, for which the Inhibition in the test on Plasmodium falciparum [1] is on record as 100%; in the test on Plasmodium falciparum [2], 42%; with HepG2, 0%.

`COc1cccc(C(=O)Nc2ccc(Nc3nc(C)cc(N(C)C)n3)cc2)c1OC`: the Inhibition in the test on Plasmodium falciparum [1] is reported as 90%; with Plasmodium falciparum [2] it was 9%; with HepG2, 0%.
